# Screens (PubChem)
# Rows were chosen to be rich in hits. Some 4.6% of all compounds tested hit in one or more screens of this group.
# TRHR PAM: allosteric enhancers of human TRH receptor. enhancement, % at 2 µM. P34981. TRHR cells, fluo-8 calcium fluorescence, EC20 TRH enhancement. 0.66% of 360,000 active; in the data active means enhancement above about 30%; further: 0% is about no effect
# Target sequence (P34981 whole entry, looked up): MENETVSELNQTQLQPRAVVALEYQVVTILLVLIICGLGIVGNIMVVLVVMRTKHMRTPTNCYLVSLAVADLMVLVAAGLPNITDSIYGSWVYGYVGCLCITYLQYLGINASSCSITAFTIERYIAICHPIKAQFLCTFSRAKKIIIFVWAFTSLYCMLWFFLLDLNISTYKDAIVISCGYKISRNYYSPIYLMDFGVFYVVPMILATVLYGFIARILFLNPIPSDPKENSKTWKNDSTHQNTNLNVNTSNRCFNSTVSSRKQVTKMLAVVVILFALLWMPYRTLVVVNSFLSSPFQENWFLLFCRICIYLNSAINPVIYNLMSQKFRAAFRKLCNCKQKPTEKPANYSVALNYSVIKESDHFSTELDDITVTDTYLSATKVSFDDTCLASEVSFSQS
#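 TRHR-expressing cells loaded with fluo-8 calcium dye were read kinetically (ex 480/em 530) during compound addition, then stimulated with an EC20 of TRH (10 nM final). Enhancement of the Gq-mediated intracellular calcium response was scored.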
# D1 antagonist: blocks dopamine activation of the human D1 receptor; P21728; HEK293 TREx D1 cells, calcium flux, dopamine EC80; active compounds read low; activity change, negative = inhibition, % at 10 µM; 3.2% of 360,000 active; in the data active means activity change below about -30%; further: on the % scale 0 is the no-effect control and ±100 the full control effect
#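 Calcium flux readout: force-coupled, inducible Hek293 Trex D1 line, cells induced overnight at 30 C with tetracycline, dye-loaded 30–90 min at RT. Antagonism scored against EC80 dopamine challenge given 180 s after compound.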
# TRHR agonist: agonists of human TRH receptor; TRHR cells, calcium flux fluo-8, FDSS agonist mode; activation, % at 2 µM; 0.18% of 360,000 active; P34981; further: 0% is about no effect
#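 Fluo-8-loaded TRHR cells; 10 s baseline, compound added, kinetic Ca2+ fluorescence read 1/s, agonist mode.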
# D1 ag: agonists of human D1 dopamine receptor | P21728 | HEK293 T-REx D1 cells, calcium flux, agonist mode | activation, % at 2 µM | 1% of 360,000 active | AID 504660; further: 0% is about no effect
#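 Inducible HEK293 T-REx D1 cells, force-coupled to calcium signalling, were plated at 4000 cells/well with tetracycline and held overnight at 30 C. After no-wash calcium dye loading, compound-evoked calcium rise over 180 s flagged agonists.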
# D1 potentiator: potentiators of human D1 dopamine receptor; 0.036% of 360,000 active; P21728; potentiation, % at 10 µM; HEK293 TREx D1 cells, calcium flux, dopamine EC20 potentiation; in the data active means potentiation above about 30%; further: 0% is about no effect
# Starred values were filed as active, the others as inactive; . = no result shown; ! = not confirmed by another sample. Unless noted, no stated cut-off is given here; in the data, active means activation above about 30%; inactive means the rest.
SMILES,TRHR PAM,D1 antagonist,TRHR agonist,D1 ag,D1 potentiator
COc1ccc(NC(=O)CN(C)C(=O)c2ccccc2OCC(=O)Nc2cccc(C(F)(F)F)c2)cc1,18.4,-32.9*,-1.3,12.8,-4.8
COc1ccc(CC(=O)NCC(c2cccs2)S(=O)(=O)c2ccc(Cl)cc2)cc1 (stereo not given),-1.0,.,-0.6,-4.3,5.3
CCN(CC)c1ccc(NC(=O)C(NS(=O)(=O)c2cccs2)C(C)C)c(C)c1 (stereo not given),10.1,18.7,-0.7,0.4,0.7
O=C(COC(=O)CNC(=O)c1ccccc1)NCCc1ccccc1,-2.5,4.1,-0.2,4.5,1.6
Cc1cc2c(s1)c1cnn(Cc3c(F)ccc(F)c3F)c(=O)c1n2C,-1.5,4.1,1.3,0.4,-3.4
Cc1ccc(S(=O)(=O)c2nnn3c2nc(N2CCN(c4cccc(C)c4C)CC2)c2ccccc23)cc1C,-4.0,-18.6,0.0,-0.1,1.1
O=C1CC(c2ccc(S(=O)(=O)NCc3ccncc3)cc2)CN1 (stereo not given),9.1,-34.4*,0.8,1.6,-3.0
COc1ccc(NCc2cc3cc4c(cc3n(CC(=O)Nc3ccccc3)c2=O)OCO4)cc1,1.8,-1.3,-1.0,133.6*,4.0
CC(C)(C)n1nnnc1C(c1ccncc1)N1CCN(C2CCCCC2)CC1 (stereo not given),-8.2,-18.3,0.2,3.6,-4.0
Cc1ccc(C)c(CN2C(=O)c3ccccc3Sc3ccc(C(=O)NC4CCCC4)cc32)c1,-3.8,-5.9,-0.1,-1.9,-2.0
COC(=O)C1=C(C)NC2=C(C(=O)CC(c3cccs3)C2)C1c1ccsc1 (stereo not given),2.7,-47.7*,-0.7,0.8,-8.3
COc1cc(OC)cc(C(=O)NC(C(=O)Nc2ccc3c(c2)OCO3)C(C)C)c1 (stereo not given),-0.3,-9.1,0.9,2.6,.
CNCc1c(OCc2ccccc2)ccc2ccccc12,3.0,-44.8*,0.7,25.3,-20.1
COc1ccc(-n2nnc3c(SCC(=O)OCc4ccccc4)ncnc32)cc1,30.8*,-3.8,0.0,4.6,-8.6
Cc1ccc(C(=O)N/C(=C/c2cccs2)C(=O)N2CCCCCC2)cc1,6.4,-7.3,-0.2,0.4,-11.1
Cc1cc(NC(=O)N2CCC(CN3CCCCCC3)CC2)ccc1Br,8.0,5.7,0.6,-0.9,-4.0
Cc1ccc2c(c1)N(S(=O)(=O)c1ccc(F)cc1)C(C(C)(C)C)CO2 (stereo not given),-0.7,-40.4*,0.5,6.2,7.8
CC(=O)Nc1ccc(NC(=O)C2CCCN2S(=O)(=O)c2cccc3nsnc23)cc1 (stereo not given),9.6,5.1,0.4,-1.3,-0.9
CCC(=O)c1ccc(OCC(O)CNC(C)c2ccccc2)cc1 (stereo not given),-0.5,5.2,1.1,6.8,4.5
COc1ccc(Br)cc1CN1CCCC(C(=O)N2CCCCCC2)C1 (stereo not given),-3.1,-33.7*,-0.1,4.5,-6.0
O=C(Nc1ccc2c(c1)OCO2)C1CCCN1C(=O)Nc1ccccc1 (stereo not given),0.6,2.8,-0.7,1.4,-1.8
Nc1ccc(-c2c3ccc(=O)cc-3oc3cc(O)ccc23)cc1C(=O)O,22.3,-1.1,151.7*,245.4*,1.1
Cc1cc(-c2nnc(SCC(=O)c3ccc(Cl)cc3)o2)no1,4.2,-33.3*,-0.7,9.4,-6.4
COc1ccc(NCc2nnc(SCC(=O)Nc3nc(-c4ccccc4)cs3)n2-c2ccccc2)cc1,3.2,-59.9*,1.0,0.3,-2.6
CCc1nc(C)c(C#N)c2cc(OC)c(OC)cc12,5.6,-33.6*,-0.6,-0.2,-6.2
Cc1cc(C)c(OCC(=O)N(Cc2cccc(F)c2)Cc2ccco2)c(C)c1,4.1,-3.1,3.5,15.6,-1.2
O=C(c1ccc(O)cc1)c1ccc(O)cc1O,4.1,5.1,-0.1,4.0,-3.9
Cc1ccc(SCCNC(=O)/C=C/c2ccc([N+](=O)[O-])cc2)cc1,2.8,-12.1,-0.1,3.3,-8.9
Nc1c(S(=O)(=O)c2cccc(Cl)c2)c2nc3ccccc3nc2n1/N=C/c1ccc(O)c(O)c1,1.0,-33.9*,0.8,0.6,-4.9
COc1ccc(-c2noc(N3CCC(C(=O)N4CCN(c5ccccc5OC)CC4)CC3)n2)cc1,-9.9,-56.1*,0.5,8.0,-3.8
